Compound activity from PubChem.
Pf Dd2 growth: blocks in vitro growth of P. falciparum Dd2; P. falciparum Dd2 growth, SYBR Green, 72 h; Potency, µM (doses to about 28.9 µM), hits mostly inhibitors; 120,000 tested, 4.3% active; AID 1347417; active = well fitted inhibition curve with a large enough effect; also: nearly all actives have a fitted effect of over 65% in size
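Readout: SYBR Green fluorescence, 485 nm excitation, 535 nm emission, after ~16 h lysis at 37C. Before that, Dd2-infected red cells (2.5% hematocrit) grew 72 h with compound, 29 uM top final concentration.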
A number is an active result; – = inactive; [ ] = another dose, or the depositor's remark. The sample as a whole holds a higher share of hits than the screen did.

SMILES	Pf Dd2 growth
CN1CCC(C(=O)N2Cc3ccccc3CC3(CCCCN3CC3CCNCC3)C2)CC1 (stereo not given)	–
CCCn1c(C)cnc1CC1CCCN(C(=O)CC2CCCC2)C1 (stereo not given)	–
COC(=O)[C@@H]1Cc2c([nH]c3ccccc23)[C@H]2C[C@@H](NCCN3CCOCC3)C[C@@H](c3ccc(F)cc3)N21	–
COCCn1c(SCC(=O)c2ccc(C)cc2)nc2cc(C(=O)NC3CCCC3)ccc2c1=O	–
COC(=O)N(C)C1CCCc2ccccc21 (stereo not given)	–
Cc1cnc(C(=O)NC2C[C@H]3CC[C@@H](C2)N3C(=O)CCC2CCCC2)cn1 (stereo not given in full)	–
CN1CC(=O)N(c2cccnc2)Cc2c(NCC3CC3)ncnc21	–
COc1cccc(CSc2nc3ccncc3n2CC(=O)Nc2ccc(OC)c(OC)c2OC)c1	–
COc1cccc(CN2CCC(n3cc[nH]c3=O)CC2)c1	–
O=S(=O)(c1ccc(C(F)(F)F)cc1)N1CCCC1c1nncn1Cc1ccncc1 (stereo not given)	–
CCC1=NOC(CNC(=O)c2ccc(OC3CCN(C(=O)COC)CC3)cc2)C1 (stereo not given)	–
COc1ccc(CNC(=O)CCc2c(C)nc3cc(-c4ccc(OC)cc4OC)nn3c2C)cc1	11µM
Cn1c(C(=O)NCc2cccnc2)cc2c1CCN(Cc1ccccc1)C2	–
Cc1nc(-c2c3n(c(=O)n(Cc4cccc(Cl)c4)c2=O)CCCCC3)no1	–
O=C(CCS(=O)(=O)c1ccccc1)N(Cc1cccnc1)c1nc2ccc(Cl)cc2s1	–
Cc1ccn2c(Nc3ccccc3C)c(-c3ccc(N4CCOCC4)cc3)nc2c1	6.3µM
O=C(NC1CCC1)c1ccc2c(c1)C1(CCN(CC3CC3)C1)CN2Cc1ccccc1 (stereo not given)	14µM
O=C(NCc1cccc(F)c1)c1ccc2c(c1)CC(=O)N2Cc1ccccc1	–
CC1=C[C@@H](CNC(=O)CC(C)(C)CC(=O)O)[C@H](C(C)C)C[C@H]1Cc1nc2c(C)cccc2[nH]1	–
Cc1ccccc1NC(=O)c1c(C)oc2ccc(O)c(CN(C)Cc3ccccc3)c12	1.1µM
COc1ccc(CN2CCc3nc(C)nc(-c4ccc(O)cc4)c3C2)cc1	–
CCc1ccccc1NC(=O)c1ccc2c(c1)c(C)c(C)n2Cc1ccccc1	11.2µM
COc1ccc(-c2nn(-c3ccccc3)cc2CN2CCC(F)CC2)c(F)c1	11.2µM
CCCCn1cc(S(=O)(=O)c2ccccc2)c(=O)c2cc(F)c(N3CCN(CCC)CC3)cc21	–
c1cc2nc(C3CCCNC3)[nH]c2cn1 (stereo not given)	–
SMILES	Pf Dd2 growth
CC(C)c1nnc(C2CN(C(=O)CC3CCCC3)CC23CCOCC3)o1 (stereo not given)	–
O=C(Nc1ccc(F)cc1)c1ccc(-n2cnnc2)cc1	–
CCn1ncc(CN2CCCC23CCN(c2cc(C)nc4ccccc24)CC3)c1C	2µM
COc1ccc(N2CCN(C(CNC(=O)C(=O)NCc3cccnc3)c3cccnc3)CC2)cc1 (stereo not given)	–[0.594 µM]
Cc1ccc(Cn2c(CO)cnc2SCc2ccc(F)cc2)cc1	–
COCCOc1ccc2c(n1)CCN(C(=O)c1sccc1C)C2	–
O=C1NCc2ccccc2CC12CCCN2Cc1ccc2ccccc2n1 (stereo not given)	–
CCc1ccc(C2c3c(-c4ccccc4)n[nH]c3C(=O)N2c2ccc(C(=O)O)cc2)cc1 (stereo not given)	–
CCOc1ccccc1NC(=O)c1sc2nc3c(cc2c1N)CN(Cc1ccccc1)CC3	10µM
CC(=O)NCCC(=O)N1Cc2ccccc2CC2(CCCN2CCc2ccc(C)cc2)C1 (stereo not given)	8.9µM
COCCc1nncn1C1CCN(S(=O)(=O)c2ccc(F)cc2)CC1	–
Cc1ccc(CN2CCC3(CC2)OC(=O)N(Cc2ccc(O)cc2)C3(C)c2ccccc2)o1 (stereo not given)	–
Cc1cccc(C(=O)Nc2sc3c(c2C(=O)Nc2ccccc2)CCC3)c1	–
COC1CCN(c2ccc(-c3nc(COc4ccccc4)no3)cn2)CC1	–
COc1cccc(NC(=O)COc2ccc(-c3nnc4n3CCCC4)cc2)c1	2.8µM
COCCNc1ccc2nnc(-c3ccc(C)cn3)n2n1	–
COCCc1noc([C@@H]2CN(Cc3cccc(F)c3)C[C@H]2CO)n1	–
CCOc1ccc(CNC(=O)c2nn(-c3ccc(OC)cc3)c(=O)c3c2c2ccccc2n3C)cc1	–
COCCOc1ccc(C(=O)N[C@@H]2CN(C(=O)NCc3ccccc3)CCC[C@H]2O)cc1	–
Cc1noc(C)c1-c1cc(-c2ccccc2)cn2cncc12	5.6µM
COCCOC1CCOC2(CCN(C(=O)c3cc(C)nn3C)CC2)C1 (stereo not given)	–
Cc1ccc(CN2C[C@@H]3C(=O)N(Cc4ccc5c(c4)OCO5)C(=O)[C@@H]3C2)cc1	–
O=C([C@@H]1C[C@H](Oc2cccnc2)CN1S(=O)(=O)c1ccccc1)N1CCOCC1	–
O=C(c1ccco1)N1CCC(c2noc(CO)n2)C1 (stereo not given)	–
CC(=O)c1ccc(NC(=O)N[C@@H]2C=C(C(=O)NCCC(N)=O)C[C@@H](O)[C@@H]2O)cc1	–
SMILES	Pf Dd2 growth
COc1ccc(S(=O)(=O)N(CC(=O)NCCSc2ccc(C)cc2)c2ccc(C)cc2)cc1	–
COc1ccc(-n2nc(C(=O)NCc3ccc(F)cc3)c3c4ccccc4n(C)c3c2=O)cc1	–
COCCn1cc(CN2CCN(Cc3ccccc3F)CC2)ccc1=O	–
CNC(=O)N1CCC(OC2CCN(Cc3ccccc3)CC2)CC1	–
CCOc1ccc(-c2cc3c(=O)n(CCNC(=O)c4ccc5c(c4)OCO5)ccn3n2)cc1	–
CCN1CCN(C(=O)C2Cn3cccc3C(=O)N2C)CC1 (stereo not given)	–
COc1ccc(-c2noc(CN3CCN(c4ccccc4OC)CC3)n2)cc1OC	–
CCNC(=O)N(C1CC1)C1CCOC2(CCN(C(=O)c3ccn(CC)n3)CC2)C1 (stereo not given)	–
OC1(c2csc(CN3CCc4ccccc4C3)n2)CCN(C2CCC2)CC1	10µM
Cn1nccc1C(=O)N[C@@H]1CN(c2ncccn2)C[C@H]1CO	2.5µM
c1ccc(CN2CCC[C@H]2c2nc(-c3ccnc(N4CCOCC4)c3)no2)cc1	13µM
COC(=O)c1ccc2nc(C[C@@H]3C[C@@H](C(C)C)[C@H](CN(C)C)C=C3C)[nH]c2c1	13µM
CC(=O)N1CC2(CCCN2C(=O)CCC(=O)O)Cc2ccccc21 (stereo not given)	–
O=C([C@@H]1C[C@H](Oc2cccnc2)CN1C(=O)CCc1c[nH]c2ccccc12)N1CCOCC1	4µM
CCn1ccnc1CN1CCCC12CCN(c1ccc(C(F)(F)F)cn1)CC2	–
CCN(CC)CC[C@H]1CN(C(=O)c2ccnc(Cl)c2)CC[C@H]1CC(=O)O	–
O=C(NC1CCCc2c1[nH]c1ccc(F)cc21)c1ccc(Br)o1 (stereo not given)	–
COC[C@@H]1CN(S(=O)(=O)c2ccccc2)C[C@H]1c1ccncc1	–
